# In PubChem BioAssay (NCI):
# The panel holds about 83,000 compounds, 20% with a hit somewhere; the sample as a whole holds those more often.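 Activity criterion: percent growth below 10, measured after cells in 96-well plates were exposed to a single compound concentration for 48 hours.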 Values without a mark were called inactive. Active and inactive are the calls of the source.
# System: CAKI-1 renal
# Experiment: NCI-60 one-dose screen, 48 h (100 = growth as untreated, 0 = no growth, -100 = all killed)
# Conditions: 10 µM unless noted
row,SMILES,growth
1,COC(=O)[C@]12CC[C@@H](C)[C@H](C)[C@@H]1C1=CC[C@@H]3[C@@]4(C)C[C@@H](OC(C)=O)[C@H](O)[C@@](C)(COC(C)=O)[C@@H]4[C@H](O)C[C@@]3(C)[C@]1(C)CC2,-88.2% (active)
2,N#Cc1c(-c2ccco2)nc2c(c(-c3ccccc3)nn2-c2ccccc2)c1-c1ccc(O)cc1,58.9%
3,CC(=O)c1c(C)[nH]c(-c2nc3ccc(N4CCN(C)CC4)cc3[nH]2)c1-c1ccc2c(c1)OCCO2,13.3%
4,COc1ccc(C(=O)c2ccc(C)cc2)c(OC)c1OC,64.8%
5,C[C@H]1OC(=O)/C=C/[C@@H](O)[C@@H](O)CCCCCCCC[C@@H]1O,96.3%
6,COc1ccccc1-n1cnc(N)c1C(=O)c1cc(OC)c(OC)c(OC)c1,39.8%
7,COc1ccc(/C=C(\C#N)c2cc3ccccc3n2S(C)(=O)=O)cc1,53.2%
8,Cc1cccc2c1NC(=O)[C@@]21[C@H](C(=O)c2ccccc2)[C@]2(C(=O)Nc3ccccc32)[C@H]2CCCN21,11.6% [100 µM]
9,N=c1ccc2nc3c(cc(N)c4ccccc43)oc-2c1,-60% (active)
10,COc1cccc(-c2nn(-c3ccccc3)cc2-c2ccnc(NCCCNS(=O)(=O)c3ccc(Br)cc3)c2)c1,51.1%
11,Cc1ccc(-c2nn(Cc3cn(-c4cc(C)nc5ccccc45)nn3)c3ncnc(N)c23)cc1,20.8%
12,COc1ccc2c(c1)c1nc3cc(C)c(C)cc3nc1n2CCN(C)C,4.98% (active)
13,CC(=O)n1c(/C(C#N)=C/c2ccc(N(C)C)cc2)cc2ccccc21,37.7%
14,C[C@H]1[C@H]2C3=CC[C@@H]4[C@@]5(C)C/C(=C/c6ccco6)C(=O)C(C)(C)[C@@H]5CC[C@@]4(C)[C@]3(C)CC[C@@]2(C(=O)N2CCOCC2)CC[C@@H]1C,42.5%
15,Fc1ccc(Nc2ccc3c(OCCCN4CCOCC4)cccc3n2)cc1F,82.3%
16,COc1cccc(-c2nn(-c3ccccc3)cc2-c2ccnc(NCCNS(=O)(=O)c3ccc(C(F)(F)F)cc3)c2)c1,16.8%
17,Cn1cnc2c1c(=O)n(CCC(=O)Nc1ccc(F)cc1)c(=O)n2C,93.7%
18,COCCNC1=C(Cl)C(=O)c2ccccc2C1=O,116%
19,CCCCn1c(-c2ccc(O)cc2)cn2c3c(=O)[nH]c(=O)n(C)c3nc12,86.6%
20,Cc1ccc(N(CC(=O)Nc2ccc(S(=O)(=O)NC3CCN(C)CC3)cc2)S(=O)(=O)c2ccc(Cl)cc2)cc1,89%

row,SMILES,growth
1,CC(=O)OC[C@]12CC[C@@H](/C(C)=N/O)[C@@H]1[C@H]1CC[C@@H]3[C@@]4(C)CCCNC(C)(C)[C@@H]4CC[C@@]3(C)[C@]1(C)CC2,36.7%
2,Clc1ccc(Cn2cc(-c3nc4ccc(Br)nc4n3Cc3ccc(Cl)cc3)c3cccnc32)cc1,82%
3,CN1CCN(CCOc2ccc(-c3cnc4c(-c5cccc(F)c5)cnn4c3)cc2)CC1,64.5%
4,CN1CCN(c2nc(-c3csc(-c4cccs4)n3)cc3ccccc23)CC1,39.6%
5,CCN(CC)CCCCCCNc1ccnc2cc(Cl)ccc12,84.2%
6,CCCCCCCC(=O)SCC/C=C/[C@@H]1CC(=O)NCc2cccc(n2)CN(Cc2ccc(Cl)cc2)CC(=O)N[C@@H](C(C)C)C(=O)O1,-7.97% (active)
7,c1cc(N2CCCC2)c2nc(-c3[nH]ncc3Nc3ncnc4[nH]ccc34)[nH]c2c1,-33.2% (active)
8,COc1ccc(C2=NN(c3nc(-c4ccc(OC)cc4)c(C#N)c(=O)n3C)C(=O)CC2)cc1,96%
9,Cc1ccc(S(=O)(=O)Nc2ccc(-c3cc(-c4cccc(F)c4)c(C#N)c(N)n3)cc2)cc1,10.9%
10,CC(C)(C)c1ccc(OCCCCCCCN2CCNCC2)cc1,44.8%
11,COC(=O)CNc1nc(N(C)O)nc(N(C)O)n1,34.1%
12,COc1cc2ncnc(Nc3ccc(Oc4ccnc(C)c4)c(C)c3)c2cc1NC(=O)CC1CCSS1 (centres undefined),3.34% (active)
13,C=C(C)[C@@H]1CC[C@]2(C)[C@H](CC[C@@H]3[C@H]4[C@H]5OC[C@@]4(CCC5(C)C)CC[C@]32C)[C@@]1(C)CCCN,3.89% (active)
14,c1ccc(-c2nc(Nc3ccc(-c4nc5ccccc5[nH]4)cc3)nc(N3CCOCC3)n2)cc1,-89.4% (active)
15,CCOC(=O)C1OC1(c1ccccc1)c1ccccc1 (centres undefined),79.5%
16,CCN1CCN(C(=O)[C@@]2(C)CC[C@]3(C)CC[C@]4(C)C(=CC(=O)[C@@H]5[C@@]6(C)CC[C@H](OCCC#N)C(C)(C)[C@@H]6CC[C@]54C)[C@@H]3C2)CC1,80.2%
17,O=S(=O)(NCCNc1cc(-c2cn(-c3ccccc3)nc2-c2cccc(O)c2)ccn1)c1cccc(F)c1,44.3%
18,N#CC1=C(N)Oc2ccc3ccccc3c2C1c1ccccc1 (centres undefined),23.3%
19,COc1ccc(-c2cc(=O)oc3ccc(Cl)cc23)cc1F,27%
